Experimental findings from PubChem BioAssay (EPA / NIEHS) are described below.

“And” between values parts separate entries of the source, which are not always exact repeats. Identical values can stand only once. The source holds several records for some structures; these can differ, active in one and inactive in another. The source made the active and inactive calls. The calls were made as follows: active = hit-call score of the fitted dose curve at least 0.9, where 1 is the maximum; inactive = score below 0.9.

Sequence of Paired box protein Pax-6 (Homo sapiens) (P26367 whole entry, looked up): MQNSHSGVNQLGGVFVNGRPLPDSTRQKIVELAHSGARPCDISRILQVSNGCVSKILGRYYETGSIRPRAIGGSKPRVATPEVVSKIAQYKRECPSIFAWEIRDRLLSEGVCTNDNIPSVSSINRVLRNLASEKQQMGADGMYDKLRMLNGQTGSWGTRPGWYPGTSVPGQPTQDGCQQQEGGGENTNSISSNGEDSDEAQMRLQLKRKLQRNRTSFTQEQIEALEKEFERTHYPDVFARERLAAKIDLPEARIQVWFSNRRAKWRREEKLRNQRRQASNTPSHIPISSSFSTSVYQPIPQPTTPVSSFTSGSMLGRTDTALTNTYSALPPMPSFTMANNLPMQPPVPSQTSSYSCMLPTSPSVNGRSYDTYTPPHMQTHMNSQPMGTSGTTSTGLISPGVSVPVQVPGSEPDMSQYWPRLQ

Test system in one assay: not listed separately
Put plainly: ATG_PBREM_CIS: Attagene CIS-FACTORIAL HepG2 Assay for human Phenobarbital-responsive Enhancer Module (PBREM) (AID 2282955). Particulars: HepG2 PBREM cis-reporter, Attagene multiplexed transcription; actives raise or lower the signal. In outline: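 Fluorescence of labelled reporter cDNA fragments, resolved by capillary electrophoresis, gives mRNA induction in transfected HepG2 cells treated for 24 h; DMSO serves as negative control and baseline.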
Consider `Cc1cccc(N(C)C)c1`, for which the result was inactive.
Regarding `FC(F)(F)C(F)(F)C(F)(F)CI`, the outcome was inactive.
Still for that read-out and setting: in the case of `O=C(O)C(F)(OC(F)(F)C(F)(OC(F)(F)C(F)(OC(F)(F)C(F)(F)C(F)(F)F)C(F)(F)F)C(F)(F)F)C(F)(F)F` (centres undefined) it was “inactive”.
On to `Nc1ccc(Oc2cccc(Oc3ccc(N)cc3)c2)cc1`, for which the outcome was inactive.
With `FC(F)(F)C(F)(F)C(F)(F)C(F)(F)C(F)(F)C(F)(F)CCS`, the result was inactive.
With `C=C(C)C(=O)OCC(F)(F)C(F)(F)C(F)(F)F`, the outcome was inactive.
Same read-out and setting: to `COC(OC(C)=O)c1ccccc1` (centres undefined) belongs “inactive”; to `FC(F)(F)C(F)(F)C(F)(F)C(F)(F)C(F)(F)CCI`, “inactive”.
Same read-out and setting: to `Nc1ccc([N+](=O)[O-])cc1O` belongs “inactive”.
`C#C[C@]1(O)CC[C@H]2[C@@H]3CCc4cc(OC)ccc4[C@H]3CC[C@@]21C`: the outcome was inactive.
The same measure, in the same setting: in the case of `CC(C)=CCCC(C)CCOC(=O)C(C)C` (centres undefined) it was “inactive”.
Take `OCC(F)(F)C(F)(F)C(F)(F)C(F)F`: the result was inactive.
In the case of `CC(CCl)OP(=O)(OC(C)CCl)OC(C)CCl` (centres undefined), the outcome was inactive.
As to `CC(C)OC(=O)c1ccccc1C(=O)OC(C)C`, the result was inactive.
Same read-out and setting: in the case of `FC(F)(F)C(F)(F)C(F)(F)C(F)(F)C(F)(F)C(F)(F)CC1CO1` (centres undefined) it was “inactive”.

Another assay addresses Paired box protein Pax-6 (Homo sapiens) (UniProt P26367). Nature of the assay: ATG_Pax6_CIS: Attagene CIS-FACTORIAL HepG2 Assay for human Paired Box 6 (PAX6) (AID 2282956). Particulars: HepG2 CIS-FACTORIAL PAX6 reporter transcription, RNA readout; actives raise or lower the signal. Summed up: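 Multiplexed cis-reporter HepG2 system; 24 h treatment; reporter mRNA read by RT-PCR/CE fluorescence; bidirectional fit vs DMSO.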
`NC(=O)C(F)(F)C(F)(F)C(F)(F)C(F)(F)F`: the call was inactive.
With `O=P(O)(O)OCCC(F)(F)C(F)(F)C(F)(F)C(F)(F)C(F)(F)C(F)(F)F`, the compound was called inactive.
Turning to `CC(=O)Nc1ccc(N=Nc2cc(C)ccc2O)cc1`, the call was inactive.
Consider `CCCCCCC(C)OC(=O)CCCCC(=O)OC(C)CCCCCC` (centres undefined), for which the result was inactive.
On to `CC(Cc1ccc(O)c(O)c1)C(C)Cc1ccc(O)c(O)c1` (centres undefined), for which the concentration at half-maximal activity (AC50) was 22.1 µM (active).
`FC(F)(F)C(F)(F)C(F)(F)C(F)(F)C(F)(F)C(F)(F)C(F)(F)C(F)(F)CCS`: the call was inactive.
On to `FC(F)(Br)C(F)(F)C(F)(F)C(F)(F)C(F)(F)C(F)(F)Br`, for which the compound was called inactive.
Turning to `OCC(F)(F)C(F)(F)C(F)(F)C(F)(F)C(F)(F)C(F)F`, the outcome was inactive.
The same measure, in the same setting: in the case of `COC(=O)CCC(F)(F)C(F)(F)C(F)(F)C(F)(F)F` it was “inactive”; in that of `FC(F)(F)C(F)(F)C(F)(F)N(C(F)(F)C(F)(F)C(F)(F)F)C(F)(F)C(F)(F)C(F)(F)F`, “inactive”; in that of `FC(F)(F)C(F)(F)C(F)(F)C(F)(F)C(F)(F)C(F)(F)C(F)(F)C(F)(F)F`, “inactive”.
As for `c1ccc(-c2ccccc2-c2ccccc2)cc1`, the result was inactive.
Same read-out and setting: to `CCO[Si](CCC(F)(F)C(F)(F)C(F)(F)C(F)(F)C(F)(F)C(F)(F)F)(OCC)OCC` belongs “inactive”.
On to `FC(F)(I)C(F)(F)C(F)(F)C(F)(F)I`, for which the outcome was inactive.
Turning to `CCCCCCCCC(F)(F)C(F)(F)C(F)(F)C(F)(F)C(F)(F)C(F)(F)F`, the compound was classed as inactive.
`FC(F)(F)C(F)(F)CNCC(F)(F)C(F)(F)F`: the call was inactive.
As to `CC/C=C\CCOC(=O)c1ccccc1`, the outcome was inactive.
On to `O=S(=O)(OCCOC(F)(F)F)C(F)(F)F`, for which the result was inactive.
Consider `O=S(=O)(O)c1ccc2ccccc2c1`, for which the call was inactive.
Regarding `Cc1cccc(N(C)C)c1`, the outcome was inactive.
For `FC(F)(F)C(F)(F)C(F)(F)CI`, the compound was called inactive.
`O=C(O)C(F)(OC(F)(F)C(F)(OC(F)(F)C(F)(OC(F)(F)C(F)(F)C(F)(F)F)C(F)(F)F)C(F)(F)F)C(F)(F)F` (centres undefined): the outcome was inactive.
Turning to `Nc1ccc(Oc2cccc(Oc3ccc(N)cc3)c2)cc1`, the AC50 was 71 µM (active).
As to `FC(F)(F)C(F)(F)C(F)(F)C(F)(F)C(F)(F)C(F)(F)CCS`, the compound was called inactive.
For `C=C(C)C(=O)OCC(F)(F)C(F)(F)C(F)(F)F`, the outcome was inactive.
On to `COC(OC(C)=O)c1ccccc1` (centres undefined), for which the compound was classed as inactive.
With `FC(F)(F)C(F)(F)C(F)(F)C(F)(F)C(F)(F)CCI`, the outcome was inactive.
Regarding `Nc1ccc([N+](=O)[O-])cc1O`, the result was inactive.
Take `C#C[C@]1(O)CC[C@H]2[C@@H]3CCc4cc(OC)ccc4[C@H]3CC[C@@]21C`: the compound was classed as inactive.
Regarding `CC(C)=CCCC(C)CCOC(=O)C(C)C` (centres undefined), the call was inactive.
Same read-out and setting: to `OCC(F)(F)C(F)(F)C(F)(F)C(F)F` belongs “inactive”; to `CC(CCl)OP(=O)(OC(C)CCl)OC(C)CCl` (centres undefined), “inactive”; to `CC(C)OC(=O)c1ccccc1C(=O)OC(C)C`, “inactive”.
Still for that read-out and setting: to `FC(F)(F)C(F)(F)C(F)(F)C(F)(F)C(F)(F)C(F)(F)CC1CO1` (centres undefined) belongs “inactive”.

Test system in the next assay: not listed separately
Put plainly: ATG_PXRE_CIS: Attagene CIS-FACTORIAL HepG2 Assay for human Pregnane X Receptor Element (PXRE) (AID 2282957). As to conditions: HepG2 Attagene CIS-FACTORIAL PXRE reporter, mRNA; actives raise or lower the signal. Summed up:
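HepG2 cells transiently transfected with cis-regulated multiple reporter transcription units; endogenous factor activity measured as reporter mRNA 24 h after dosing. RT-PCR, fluorescent primer extension, HpaI digestion, capillary electrophoresis; bidirectional fit versus DMSO baseline.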
Turning to `NC(=O)C(F)(F)C(F)(F)C(F)(F)C(F)(F)F`, the result was inactive.
On the same count and under the same terms, to `O=P(O)(O)OCCC(F)(F)C(F)(F)C(F)(F)C(F)(F)C(F)(F)C(F)(F)F` belongs “inactive”.
As for `CC(=O)Nc1ccc(N=Nc2cc(C)ccc2O)cc1`, the AC50 was 19.5 µM (active).
Still for that read-out and setting: in the case of `CCCCCCC(C)OC(=O)CCCCC(=O)OC(C)CCCCCC` (centres undefined) it was 12.8 µM (active).
Take `CC(Cc1ccc(O)c(O)c1)C(C)Cc1ccc(O)c(O)c1` (centres undefined): the concentration at half-maximal activity (AC50) is 8.39 µM (active).
As for `FC(F)(F)C(F)(F)C(F)(F)C(F)(F)C(F)(F)C(F)(F)C(F)(F)C(F)(F)CCS`, the outcome was inactive.
Regarding `FC(F)(Br)C(F)(F)C(F)(F)C(F)(F)C(F)(F)C(F)(F)Br`, the call was inactive.
In the case of `OCC(F)(F)C(F)(F)C(F)(F)C(F)(F)C(F)(F)C(F)F`, the outcome was inactive.
Regarding `COC(=O)CCC(F)(F)C(F)(F)C(F)(F)C(F)(F)F`, the result was inactive.
For `FC(F)(F)C(F)(F)C(F)(F)N(C(F)(F)C(F)(F)C(F)(F)F)C(F)(F)C(F)(F)C(F)(F)F`, the call was inactive.
As to `FC(F)(F)C(F)(F)C(F)(F)C(F)(F)C(F)(F)C(F)(F)C(F)(F)C(F)(F)F`, the call was inactive.
Take `c1ccc(-c2ccccc2-c2ccccc2)cc1`: the AC50 was 5.73 µM (active).
Turning to `CCO[Si](CCC(F)(F)C(F)(F)C(F)(F)C(F)(F)C(F)(F)C(F)(F)F)(OCC)OCC`, the result was inactive.
As to `FC(F)(I)C(F)(F)C(F)(F)C(F)(F)I`, the compound was called inactive.
Still for that read-out and setting: to `CCCCCCCCC(F)(F)C(F)(F)C(F)(F)C(F)(F)C(F)(F)C(F)(F)F` belongs “inactive”; to `FC(F)(F)C(F)(F)CNCC(F)(F)C(F)(F)F`, “inactive”; to `CC/C=C\CCOC(=O)c1ccccc1`, “inactive”.
With `O=S(=O)(OCCOC(F)(F)F)C(F)(F)F`, the compound was classed as inactive.
As to `O=S(=O)(O)c1ccc2ccccc2c1`, the AC50 is 11.2 µM (active) and 91 µM (active).
As to `Cc1cccc(N(C)C)c1`, the compound was classed as inactive.
Regarding `FC(F)(F)C(F)(F)C(F)(F)CI`, the compound was called inactive.
In the case of `O=C(O)C(F)(OC(F)(F)C(F)(OC(F)(F)C(F)(OC(F)(F)C(F)(F)C(F)(F)F)C(F)(F)F)C(F)(F)F)C(F)(F)F` (centres undefined), the half-maximal activity concentration (AC50) was 83.3 µM (active) and the compound was called inactive.
For `Nc1ccc(Oc2cccc(Oc3ccc(N)cc3)c2)cc1`, the half-maximal activity concentration (AC50) was 25.7 µM (active).
Take `FC(F)(F)C(F)(F)C(F)(F)C(F)(F)C(F)(F)C(F)(F)CCS`: the compound was classed as inactive.
On the same count and under the same terms, in the case of `C=C(C)C(=O)OCC(F)(F)C(F)(F)C(F)(F)F` it was “inactive”; in that of `COC(OC(C)=O)c1ccccc1` (centres undefined), “inactive”.
As to `FC(F)(F)C(F)(F)C(F)(F)C(F)(F)C(F)(F)CCI`, the concentration at half-maximal activity (AC50) was 39.9 µM (active).
Consider `Nc1ccc([N+](=O)[O-])cc1O`, for which the compound was called inactive.
In the case of `C#C[C@]1(O)CC[C@H]2[C@@H]3CCc4cc(OC)ccc4[C@H]3CC[C@@]21C`, the AC50 is 5.32 µM (active).
Regarding `CC(C)=CCCC(C)CCOC(=O)C(C)C` (centres undefined), the compound was classed as inactive.
For `OCC(F)(F)C(F)(F)C(F)(F)C(F)F`, the call was inactive.
In the case of `CC(CCl)OP(=O)(OC(C)CCl)OC(C)CCl` (centres undefined), the AC50 was 3.53 µM (active).
`CC(C)OC(=O)c1ccccc1C(=O)OC(C)C`: the half-maximal activity concentration (AC50) was 3.7 µM (active).
Turning to `FC(F)(F)C(F)(F)C(F)(F)C(F)(F)C(F)(F)C(F)(F)CC1CO1` (centres undefined), the result was inactive.

Usually AC50 stands for the concentration at which the activity in the assay is half-maximal.
